Screening data deposited in PubChem BioAssay by National Center for Advancing Translational Sciences (NCATS).
Hits are enriched below; roughly 21% of the tested compounds scored in any of these assays.
Pf growth 48h: P. falciparum growth inhibition at 48 hours (one generation) | P. falciparum luciferase growth in erythrocytes, 48 h | Potency, µM (highest dose often 28.7 µM), for inactives: at the top dose activity change, negative = inhibition, actives largely listed as inhibitors | 310,000 tested, 5.9% active | AID 504832; active means well fitted inhibition curve with a large enough effect; inconclusive means small, poorly fitted or top-dose-only effect, or another doubt; inactive means no such curve, though single readings can be large or run the other way; further: potency means the concentration at half of the fitted maximal effect; on the % scale 0 is the no-effect control and ±100 the full control effect
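Luminescence readout; reporter = integrated firefly luciferase in P. falciparum. RBC culture at 2% hematocrit, 0.1% parasitemia final, 37 C/5% CO2; decreased signal taken as growth inhibition.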
Pf growth 96h: P. falciparum growth inhibition at 96 hours; P. falciparum luciferase reporter growth, 96 h; Potency, µM (series often up to 28.7 µM), without a hit: top-dose activity change, negative = inhibition, hits mostly inhibitors; 320,000 tested, 6.9% active; AID 504834; active means well fitted inhibition curve with a large enough effect; inconclusive means small, poorly fitted or top-dose-only effect, or another doubt; inactive means no such curve, though single readings can be large or run the other way; further: potency means the concentration at half of the fitted maximal effect; on the % scale 0 is the no-effect control and ±100 the full control effect
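Cell-based qHTS: luciferase-tagged P. falciparum in erythrocytes (2% hematocrit, 0.05% parasitemia final) incubated with compounds for 96 hours, 37 C, 5% CO2; luciferase detection reagent then added and luminescence measured.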
SARS PLP yeast: SARS-CoV PLP inhibition in yeast; Potency, µM (series often up to 32.9 µM), without a hit: at the top dose activity, positive = growth rescue, hits mostly activators; 330,000 tested, 0.19% active; S. cerevisiae expressing SARS-CoV PLpro, growth rescue; further: potency means the concentration at half of the fitted maximal effect; 0% is about no effect; nearly all actives have a fitted effect of over 55% in size
CHX counter: affects cycloheximide protein synthesis inhibition readout, counter-screen; 300,000 tested, 12% active; AID 2314; cell reporter, cycloheximide protein synthesis inhibition counterscreen; max response, %; in the data active means max response mostly above about 13%, no sharp cut-off; inactive means mostly below about 14%; further: read at 38.3 µM for the half of the compounds with a filed dose; 0% is about no effect
NS1 inh: inhibitors of influenza NS1 protein function | Potency, µM (highest dose often 46.1 µM), without a hit: at the top dose activity, positive = more growth | 270,000 tested, 0.4% active; further: potency means the concentration at half of the fitted maximal effect; actives are rising curves; nearly all actives have a fitted effect of over 50% in size
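Read-out: OD600 growth recovery of NS1-expressing budding yeast. Cells grown overnight at 30C in -URA glucose medium, washed, resuspended and diluted 1:100 in 2% galactose assay medium, pH 6.0. Same strain lacking NS1 served as positive control.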
Shiga inhibitor: blocks Shiga toxin action in Vero cells; 290,000 tested, 9.2% active; inhibition, % at 38.7 µM; Vero cells, Shiga toxin protein synthesis inhibition reporter; in the data active means inhibition mostly above about 28%, no sharp cut-off; inactive means mostly below about 43%; further: 0% is about no effect
* = called active by the depositor; ? = inconclusive; nt = no result given; [ ] = remark or other dose. Unless noted, the call rests on the fitted dose curve.

SMILES	Pf growth 48h	Pf growth 96h	SARS PLP yeast	CHX counter	NS1 inh	Shiga inhibitor
CCCCCCCSc1nnc(N)s1	-7%	64%	-3%	14*	-32%	44*
CC(=O)c1cccc(NC(=O)COC(=O)c2cccs2)c1	-6%	-17%	0%	59*	nt	69*
NC(N)=N/N=C/c1ccc(Cl)c(Cl)c1	?	?	2%	1	4%	-14
CCN(CC)C(=O)Oc1ccc(Br)cc1C(=O)Nc1ccc(F)cc1F	38%	19%	-1%	2	-7%	-7
COc1cc(NC(=O)COc2ccc(F)cc2)nc(OC)n1	12%	13µM*	-1%	0	-16%	7
Cc1cc(OC(C)C(=O)NCC2CCC(C(=O)O)CC2)c2c(C)c(C)c(=O)oc2c1 (stereo not given)	-7%	7%	4%	-3	-8%	-9
COc1cc(SC)ccc1C(=O)Nc1ccccc1C#N	222%	100%	-2%	37*	-7%	91*
O=C(N=C1SC2CS(=O)(=O)CC2N1c1ccc(F)cc1F)C1CC1 (stereo not given)	24%	33%	-3%	5	?	-8
CCCCCn1c(CCCNC(=O)CC)nc2ccccc21	0%	-9%	-17%	-2	-4%	-4
C=C(c1ccccc1C)[n+]1ccccc1	4.7µM*	1.7µM*	3%	-3	7%	nt
CCN(CC)c1nc(SCCOC(=O)Nc2ccccc2)nc(N(CC)CC)n1	?	10µM*	-21%	16*	-3%	29
CCCC[C@H](CC)CN1CN(C[C@@H](CC)CCCC)CC(C)(N)C1	-20%[12.8 µM]	?	nt	nt	nt	nt
Cc1ccc(Nc2cc(-n3cccn3)ncn2)c(C)c1	nt	-26%	-3%	28*	-51%	22
O=C1/C(=C/c2ccccn2)COc2ccccc21	48%	-4%	-3%	27*	-4%	78*
Cc1ccc(C)c(Cn2c3ccccc3c3cnn(CC(=O)NCc4ccccn4)c(=O)c32)c1	?	12µM*	1%	-9	3%	-9
CCOc1ccccc1NC(=O)c1ccc2ccccc2c1	5%	12µM*	-6%	23*	-25%	nt
COc1ccc(/C=N/NC(=S)Nc2ccccc2)cc1COc1cccc(C)c1C	-5%	?	-1%	8	9%	31*
Cc1sc2nc(SCc3ccccc3)n(Cc3ccco3)c(=O)c2c1C	2%	-28%	0%	0	?	20
O=C(NC1CCCC1)C1CCN(C(=O)c2ccc(Cl)cc2Cl)CC1	-2%	18%	-3%	-7	1%	-10
OCc1ccccn1	6%	13%	nt	nt	nt	nt
O=C(CN1CCCc2ccccc21)Nc1cc(S(=O)(=O)N2CCCC2)ccc1Cl	13µM*	8.3µM*	0%	nt	nt	nt
CCC(=O)CCC(=O)c1ccc2ccccc2c1	62%	35%	9%	55*	3%	125*
O=C(/C=C/Nc1ccccc1)c1ccc(Oc2ncccn2)cc1	220%	263%	-4%	24*	-1%	109*
Cc1cc(/C=C2\SC(=O)N(C)C2=O)c(C)n1-c1ccc(O)cc1	280%	275%	-15%	34*	-103%	51*
O=C(Oc1ccc2ccc(O)cc2c1)C1CCCCC1	13%	30%	-1%	1	-10%	-13
SMILES	Pf growth 48h	Pf growth 96h	SARS PLP yeast	CHX counter	NS1 inh	Shiga inhibitor
COc1ccccc1CNC(=O)C1CCCN(S(=O)(=O)c2ccc3c(c2)C(C)(C)C(=O)N3C)C1 (stereo not given)	?	32%	4%	-3	-6%	-10
Cc1cccc(NC(=O)c2ccc3c(c2)CCN3S(C)(=O)=O)c1C	-2%	323%	4%	18*	11%	nt
COc1ccc(/C=N/NC(=O)c2ccco2)cc1Cn1nc(C)c([N+](=O)[O-])c1C	?	0%	1%	9	nt	-10
O=C(/C=C/c1ccccc1)CC(O)(c1ccccc1)C(F)(F)C(F)F (stereo not given)	nt	7.4µM*	-22%	2	-123%	-18
Cc1nn2c(N3CCN(CCO)CC3)c3c(nc2c1-c1ccccc1)CCCC3	8.3µM*	?	0%	-1	-2%	-13
Cc1noc(C)c1COc1ccc(C(=O)N2CCN(c3ccccn3)CC2)cc1	0%	0%	-5%	nt	nt	nt
O=C(NNC(=S)Nc1ccccc1)c1cccnc1	92%	48%	-1%	20*	-1%	28*
Cc1noc(C)c1CSc1nnc2ccccn12	31%	-3%	-7%	-3	0%	-23
CCOc1ccc2nc(N/C(N)=N/C(=S)Nc3ccc(C)c(C)c3)nc(C)c2c1	6.6µM*	6.6µM*	6%	-6	6%	7
CCC(C)C(NC(=O)CCC(=O)OCC(=O)[C@@]1(O)CCC2[C@@H]3CCC4=CC(=O)C=C[C@]4(C)C3[C@@H](O)C[C@@]21C)C(=O)O (stereo not given in full)	3.7µM*	?	-1%	2	8%	1
O=C(CCc1ccccc1)NCCc1ccc(F)cc1	9%	-4%	1%	27*	0%	29
Nc1ccc(-c2cnc(-c3ccc(N)cc3)nc2)cc1	65%	22%	6%	51*	1%	33
CC(=O)c1c(C)nc2sc3c(=N)n(N)cnc3c2c1-c1ccc(Cl)cc1	?	13µM*	-10%	-3	18%	-3
Cc1ccccc1-c1nnc(SCc2ccccc2F)o1	85%	?	-22%	58*	-48%	87*
Cc1cc(NC(=O)c2c(F)cccc2Cl)n(-c2nc3ccccc3[nH]2)n1	10µM*	nt	-7%	0	-11%	-12
COc1ccccc1CNC(=O)c1[nH]c(C)c(C(C)=O)c1C	-39%	?	2%	17	0%	20
CC(C)C[C@H](NC(=O)[C@H](Cc1ccccc1)NC(=O)CNC(=O)[C@@H](COC(C)(C)C)NC(=O)[C@@H](N)Cc1ccc(O)cc1)C(=O)N[C@H](C(=O)O)[C@@H](C)OC(C)(C)C	nt	nt	nt	-4	nt	-3
Cc1ccc(C(=O)N(CCC2=CCCCC2)c2c(N)n(Cc3ccccc3)c(=O)[nH]c2=O)o1	?	9%	7%	nt	nt	nt
CC(C)c1ccc2oc3nc(N)c(C(=O)O)cc3c(=O)c2c1	?	10%	-1%	8	nt	31
Cc1cc(C(=O)NCc2ccccc2)c(=O)[nH]c1C	17%	38%	2%	1	2%	17
CCOc1ccccc1N1CCN(C(=O)C(F)(F)F)CC1	nt	0%	-2%	-2	-1%	-7
COC(=O)C1=C(C)N(Cc2ccccc2)C(=O)/C1=C\c1ccco1	-23%	-7%	-1%	8	3%	21
COc1cc(OC)cc(C(=O)NNC(=O)C(=O)Nc2cc(OC)c(Cl)cc2OC)c1	2%	?	-2%	-4	1%	-3
CCCC1OC2CC3C4CCC5=CC(=O)C=CC5(C)C4C(O)CC3(C)C2(C(=O)O)O1 (stereo not given)	8%	-66%	-3%	2	18%	-4
COc1ccc(C(=O)NNC(=S)NC(=O)c2cccs2)cc1	-29%	56%	-38%	-2	-89%	-6
O=C(CSc1nnc(Nc2ccccc2)s1)NCc1cccs1	0%	12µM*	-1%	-2	8%	-5
